Results on 25 molecules are retold here after paper PMC5540273 (PLoS ONE, 2017).

The structures appear in SMILES notation.
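Also: KINOMEscan kinase panel screen.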

The assay deals with T1, DRAK1.
T1 construct: gene STK17A
Particulars: concentration: 1 μM, replicates: in singlicate; n = 1.
For `COc1cc2ncn(-c3cc(OCc4ccncc4Br)c(C(N)=O)s3)c2cc1OC` [GW854278], the “%Inh” value is 4%.

Turning to `Cc1ccc(-c2ccc3c(ccc4sc5c(c43)NC[C@@H](C)N=C5N(C)C)n2)cn1`, the “%Inh” value was found to be 0%.

Take `COc1ccc(-c2coc3ccc(-c4nnc(SCc5cccc(C#N)c5)o4)cc23)cc1`: the “%Inh” value amounted to 2%.

On to `Cc1cc(Nc2nc(-c3cccc(C)n3)nc3ccccc23)ccn1` [GW872411], for which the “%Inh” value is 0%.

On to `Cl.NS(=O)(=O)c1cccc(Nc2cc(-c3ccc(F)cc3)n[nH]2)c1` [GW824645], for which the “%Inh” value was 0%.

On to `CC(C)(C)c1ccc(C(=O)Nc2cn3cc(-c4ccccc4)ccc3n2)cc1`, for which the “%Inh” value came to 0%.

`CCn1c(-c2ccoc2)nc2cnccc21` [SB-733887]: the “%Inh” value is listed as 0%.

Regarding `Nc1n[nH]c2nnc(-c3ccccc3)c(-c3ccccc3)c12` [GW554060], the “%Inh” value turned out to be 0%.

Turning to `CN(C)c1cc(-c2ccc3c(N)n[nH]c3c2)nc(N)n1` [GSK2219329], the “%Inh” value is on record as 36%.

As to `Nc1ncnc2c1ncn2-c1cccc(F)c1` [SKF-97560], the “%Inh” value was 20%.

On to `Nc1nc(-c2ccccc2F)c(-c2ccnc3ccccc23)s1` [GW560459], for which the “%Inh” value is 0%.

Turning to `CCn1c(-c2nonc2N)nc2ccccc21` [SB-693162/GW549034], the “%Inh” value was 9%.

As for `Cc1ccc(Oc2ccc(Nc3ncnc4cc[nH]c34)cc2C)cn1`, the “%Inh” value turned out to be 0%.

For `Cc1nnc(-c2ccc(C)c(-c3ccc(C(=O)O)cc3)c2)o1` [GW608005], the “%Inh” value stood at 0%.

As for `CCS(=O)c1ccc(-c2coc3ccc(-c4nnc(C)o4)cc23)cc1` (stereo not shown), the “%Inh” value was determined as 0%.

As for `COC(=O)c1c(-c2ccccc2)c2cc(C)ccc2c(=O)n1Cc1ccccc1`, the “%Inh” value was determined as 0%.

Regarding `Nc1nccc2scc(-c3ccc4c(c3)CCN4C(=O)Cc3ccccc3)c12` [GSK2576924], the “%Inh” value is on record as 1%.

Regarding `OCCCNc1nccc(-c2c(-c3cccc(C(F)(F)F)c3)nn3cc(C(F)(F)F)ccc23)n1` [GW630813], the “%Inh” value worked out at 0%.

As for `O=c1cc(N2CCOCC2)nc2n(Cc3ccc(F)c(Cl)c3)ccn12` [GSK2297099], the “%Inh” value was 0%.

`Cc1nnc(-c2ccc3ncn(-c4ccc(S(C)=O)cc4)c3c2)o1` (stereo not shown): the “%Inh” value turned out to be 3%.

As to `COC(=O)c1c(-c2ccccc2)c2cc(Br)ccc2c(=O)n1Cc1ccc(NC(=O)CCC(=O)O)cc1`, the “%Inh” value was found to be 0%.

As for `COc1cc(OC)cc(-c2cc3cnc(N)nc3nc2NC(=O)NC(C)(C)C)c1`, the “%Inh” value was determined as 0%.

On to `Nc1ncnc2c1ncn2-c1ccc(Cl)cc1` [AH2635], for which the “%Inh” value is recorded as 17%.

For the molecule `Cl.c1ccc(Cn2cnc3cc(Nc4ncnc5ccccc45)ccc32)cc1` [GW272142], the “%Inh” value was found to be 0%.

In the case of `CCC(=O)c1c(-c2ccccc2)c2cc(Cl)ccc2c(=O)n1Cc1ccc(C(=O)O)cc1`, the “%Inh” value was 0%.
